# Measurements as given in PubChem BioAssay (Tox21).
# Results filed as inconclusive are left out. Entries that show only a call come without a potency. The source made the active and inactive calls. The call rests on the fitted dose curve; in most records, active means well fitted curve in the direction sought with a large enough effect in the repeat runs; inconclusive means weak or mixed curves; inactive means no such curve, though single readings can be large; an effect the other way counts as inactive or inconclusive.
# Test system: not listed separately
# Test: qHTS assay to identify small molecule antagonists of the androgen receptor (AR) signaling pathway - cell viability counter screen (AID 743033; further: nearly all actives have a fitted effect of over 45% in size)
# Conditions: AR-bla HEK293 viability, CellTiter-Glo luminescence, 16 h; series mostly up to 58.5 µM
row,SMILES,Potency
1,CCCCCCOC(=O)CCCCC(=O)OCCCCCC,inactive
2,O=C1NC(=O)[C@@]2(CCOc3ccc(F)cc32)N1,inactive
3,C=CCCCCCCCCC=O,inactive
4,O=C1CCCN1C1CCCCC1,inactive
5,CCC=O,inactive
6,CC(C)(C)c1ccc(O)c(O)c1,inactive
7,CN1CCC(=C2c3ccccc3CC(=O)c3sccc32)CC1,inactive
8,NC(=O)c1ccc([N+](=O)[O-])cc1,inactive
9,Cc1cc(O)cc2c1O[C@](C)(CCC[C@H](C)CCC[C@H](C)CCCC(C)C)CC2,inactive
10,C=C(C)CS(=O)(=O)O,inactive
11,CC/C=C\CC/C=C/C(OCC)OCC,inactive
12,CC[N+](C)(C)c1cccc(O)c1,inactive
13,COc1c(N2C[C@@H]3CCCN[C@@H]3C2)c(F)cc2c(=O)c(C(=O)O)cn(C3CC3)c12,inactive
14,CCN(CC)CCOCCOC(=O)C1(c2ccccc2)CCCC1,inactive
15,c1cnc(N2CCN(Cc3ccc4c(c3)OCO4)CC2)nc1,inactive
16,CC(C[N+](C)(C)C)OC(N)=O (configuration not stated),inactive
17,Cn1cc(S(C)=O)c(=O)c2ccc(F)cc21 (configuration not stated),inactive

row,SMILES,Potency
1,c1ccc([C@H]2CN3CCSC3=N2)cc1,inactive
2,NC(=O)c1cn(Cc2c(F)cccc2F)nn1,inactive
3,N=c1nc(N2CCCCC2)cc(N)n1O,inactive
4,NCCc1cnc[nH]1,inactive
5,NC(=O)c1ccc(N)cc1,inactive
6,COC(=O)NN,inactive
7,O=C(O)CCCc1ccccc1,inactive
8,C1CN(CCOCCN2CCOCC2)CCO1,inactive
9,Nc1cc(=O)[nH]c(N)n1,inactive
10,C/C=C(\C)C#N,inactive
11,OCCCC1CCCCC1,inactive
12,O=c1cc(CO)occ1O,inactive
13,FC1(F)C(F)(F)C(F)(F)C2(F)C(F)(F)C(F)(F)C(F)(F)C(F)(F)C2(F)C1(F)F (configuration not stated),inactive
14,FC(F)OC(Cl)C(F)(F)F (configuration not stated),inactive
15,CC1(C)CO[C@@H](CC(=O)O)CN1,inactive
16,O=C(O)CN(CCOCCOCCN(CC(=O)O)CC(=O)O)CC(=O)O,inactive
17,CCCCCOC(=O)CCCCC,inactive

# Biological target: Androgen receptor (Homo sapiens) (UniProt P10275)
# Test: qHTS assay to identify small molecule agonists of the androgen receptor (AR) signaling pathway using the MDA cell line (AID 743040; further: nearly all actives have a fitted effect of over 20% in size)
# Conditions: MDA-kb2 AR-luc cells, MMTV luciferase, 16 h; series mostly up to 70.3 µM
# Procedure, shortened: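 Agonist activity is measured as luciferase luminescence in human MDA-kb2 cells whose MMTV reporter responds to both AR and GR. Compounds in DMSO incubate 16 h at 37C, 0% CO2, and ONE-Glo is read after 30 min.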
# Chain of Androgen receptor (Homo sapiens) (P10275 whole entry, looked up): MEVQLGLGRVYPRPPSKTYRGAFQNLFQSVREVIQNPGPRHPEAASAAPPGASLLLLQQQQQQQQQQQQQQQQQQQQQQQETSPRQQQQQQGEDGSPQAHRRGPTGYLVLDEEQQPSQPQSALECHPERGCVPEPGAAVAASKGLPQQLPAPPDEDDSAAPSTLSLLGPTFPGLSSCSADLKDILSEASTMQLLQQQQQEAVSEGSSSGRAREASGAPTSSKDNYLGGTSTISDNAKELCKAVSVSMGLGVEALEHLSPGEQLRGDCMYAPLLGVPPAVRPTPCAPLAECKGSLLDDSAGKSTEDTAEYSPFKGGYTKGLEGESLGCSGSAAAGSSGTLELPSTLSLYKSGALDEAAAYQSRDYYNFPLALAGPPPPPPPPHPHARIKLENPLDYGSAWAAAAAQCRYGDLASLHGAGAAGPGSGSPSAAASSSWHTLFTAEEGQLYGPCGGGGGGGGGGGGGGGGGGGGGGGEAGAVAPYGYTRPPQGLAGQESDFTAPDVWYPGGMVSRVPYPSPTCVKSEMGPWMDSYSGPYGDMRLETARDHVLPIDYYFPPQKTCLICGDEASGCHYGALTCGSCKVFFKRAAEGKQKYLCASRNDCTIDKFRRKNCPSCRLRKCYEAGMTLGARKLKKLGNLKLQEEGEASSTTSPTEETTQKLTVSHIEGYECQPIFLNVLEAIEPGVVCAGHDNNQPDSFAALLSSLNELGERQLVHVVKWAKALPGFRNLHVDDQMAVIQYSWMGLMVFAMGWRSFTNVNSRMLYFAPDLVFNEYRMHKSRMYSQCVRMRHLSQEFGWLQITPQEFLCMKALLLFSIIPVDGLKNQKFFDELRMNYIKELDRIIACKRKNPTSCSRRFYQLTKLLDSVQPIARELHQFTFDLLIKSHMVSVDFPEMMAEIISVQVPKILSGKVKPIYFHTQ
row,SMILES,Potency
1,C=C(C)CS(=O)(=O)O,inactive
2,NS(=O)(=O)c1cc2c(cc1Cl)NC(C1CC3C=CC1C3)NS2(=O)=O (configuration not stated),inactive
3,FC1(F)C(F)(F)C(F)(F)C2(F)C(F)(F)C(F)(F)C(F)(F)C(F)(F)C2(F)C1(F)F (configuration not stated),inactive
